High-throughput results deposited in PubChem by several laboratories.
Most compounds without a hit are left out; they make up all but 3.6% or so of the library.
GDH-TPI counter = counter-screen for M. tuberculosis FBA inhibitors: GDH-TPI coupled enzymes; GDH-TPI coupled enzyme counterscreen, NADH absorbance; inhibition, % at 4.8 µM; actives 1.2% (n = 360,000); AID 588335; in the data active = inhibition above about 30%;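 note: 0% = DMSO wells and 100% = wells lacking the enzyme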
FBA Mtb inh = inhibitors of M. tuberculosis fructose-bisphosphate aldolase; P9WQA3; purified M. tuberculosis FBA, fluorescence read-out; inhibition, % at 1 µM; actives 2.3% (n = 360,000); in the data active = inhibition above about 27%;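 note: 0% = vehicle and 100% = reference inhibitor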
Mtb hypoxia rep = reduces hypoxia-regulated biosensor signal in M. tuberculosis | M. tuberculosis hypoxia-regulated fluorescent reporter, fluorescence | fluorescence inhibition, % (test concentration not listed) | actives 0.1% (n = 300,000) | AID 1159583; in the data active = fluorescence inhibition mostly above about 23%, no sharp cut-off; inactive = mostly below about 17%
DUSP3 inh = inhibitors of human VHR1 phosphatase (DUSP3); actives 0.52% (n = 290,000); recombinant VHR phosphatase, pNPP absorbance; inhibition, % at 13.3 µM; AID 1654; P51452; in the data active = inhibition above about 50%
Target sequence (P51452 whole entry, looked up): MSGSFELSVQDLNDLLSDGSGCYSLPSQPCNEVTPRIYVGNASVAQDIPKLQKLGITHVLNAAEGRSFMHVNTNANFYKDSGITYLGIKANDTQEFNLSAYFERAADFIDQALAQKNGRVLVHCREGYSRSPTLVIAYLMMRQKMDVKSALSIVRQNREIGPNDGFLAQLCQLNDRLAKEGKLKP
Mtb betalactam = beta-lactam sensitization of Mtb H37Rv. M. tuberculosis H37Rv growth with meropenem, percent inhibition. actives 0.27% (n = 330,000). AID 434955. inhibition, % at 25 µM; call rule not given here;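 note: growth measured after seven days incubation then overnight dye step; 0% = bacteria only wells and 100% = bacteria with antibiotic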
Active calls of the source: *; · = no result given; + = active, no number.

SMILES	GDH-TPI counter	FBA Mtb inh	Mtb hypoxia rep	DUSP3 inh	Mtb betalactam
CC(C)(C)C1CCC(=O)N(C(CC#N)Cc2ccccc2)CC1 (configuration not stated)	·	·	2	·	·
COc1cc(C=NNc2nc3ccccc3o2)cc(OC)c1O	·	·	2	·	·
O=C(Nc1ccc(/C=C/c2nc3ccccc3o2)cc1)c1ccc(F)cc1	33*	4	3	21	27
C(=N\Nc1cc(N2CCCCC2)ncn1)/c1ccco1	42*	-2	·	14	4
COc1cc(/C=C2/NC(=O)NC2=O)ccc1OCC(=O)Nc1ccc(F)cc1	15	-1	0	14	4
CCc1ccc(C2=NN(C(=O)OC)C(O)(C(F)(F)F)C2)cc1 (configuration not stated)	3	1	3	52*	13
O=[N+]([O-])c1ccc(N2CCN(C(=S)Nc3cccc(F)c3)CC2)cc1	12	-9	14	50*	-6
Cc1ccsc1/C=C1/SC(N2CCOCC2)=NC1=O	·	·	48*	21	97
NC(=O)c1cc2ccc(O)cc2oc1=NCc1ccccc1	15	+	-2	27	97
Cc1nnc(Nc2ccc(S(N)(=O)=O)cc2)c2ccccc12	34*	1	5	6	0
Cn1c(CSCc2ccc(Cl)cc2)n[nH]c1=S	-2	4	-1	52*	-4
CCN(Cc1ccccc1)c1ccc(/C=N/NC(=O)c2cccc(S(=O)(=O)N3CCOCC3)c2)cc1	43*	4	·	2	5
Cc1c(CCO)c(=O)n2c([nH]c3ccccc32)c1C#N	16	+	-3	2	-1
CN1CCN(C(=O)c2cc3ccccc3oc2=O)CC1	2	2	·	24	-2
COc1cc(/C=N/NC(=O)c2cc(-c3ccc4c(c3)OCO4)n[nH]2)ccc1O	39*	-3	·	21	-4
CCN1C(=O)C2C(c3ccc(-c4ccc(C(C)=O)cc4)cc3)N[C@@](Cc3ccccc3)(C(=O)OC)C2C1=O (some centres not stated)	·	·	18	·	·
CC(CC(=O)Nc1ccc2c(c1)OCCO2)=NNC(=O)Cc1ccc(Cl)cc1	·	·	8	·	·
Cc1ccccc1OCc1nc2ccccc2c(=O)n1N=Cc1cn[nH]c1-c1ccc(Br)cc1	·	·	2	·	·
O=C1/C(=C/C=C/c2ccco2)SC(=S)N1c1ccc(O)cc1	2	1	6	16	87
CN1/C(=C/C=N/n2cnnc2)C(C)(C)c2ccccc21	45*	3	·	-5	1
CC1=NN(c2ccc(C)c(C)c2)C(=O)C1C(c1cccc(O)c1)C1C(=O)N(c2ccc(C)c(C)c2)N=C1C (configuration not stated)	13	-3	-1	54*	10
CCOc1cc(C=NNc2nncc(-c3ccccc3)n2)ccc1O	·	·	5	·	·
COc1ccc(-c2cn3ccccc3n2)cc1	12	114*	15	17	-2
CCOc1cc(/C=C/C(=O)c2ccc3c(c2)OCCO3)ccc1OCC(=O)N(C)C	11	-1	-19	34	31
Cc1ccc2nc(Cl)c(C=NNC(=O)C3CC3c3ccccc3)cc2c1 (configuration not stated)	·	·	2	·	·
SMILES	GDH-TPI counter	FBA Mtb inh	Mtb hypoxia rep	DUSP3 inh	Mtb betalactam
O=[N+]([O-])c1cccc(/C=N/Nc2ccccn2)c1	21	0	·	2	-4
O=C(NCCCN1CCOCC1)c1cc2c([nH]c3ccccc32)c(-c2cccc(Br)c2)n1	6	21	·	21	96
N/C(=N\[N+](=O)[O-])N/N=C/c1ccc(O)cc1	37*	0	·	31	-1
Cc1ccc(N/N=C2/CCCNC2=O)cc1	9	-1	·	3	95
Cc1sc(NC(=O)/C=C/c2ccc3c(c2)OCO3)nc1-c1ccccc1	13	4	3	5	31
Cc1ccc(C=NNC(=O)c2cccc(S(=O)(=O)Nc3ccccc3Cl)c2)o1	·	·	12	·	·
O=C(COc1cccc2c1CCN(Cc1ccccc1F)C2=O)N1CCCCC1	-3	0	7	52*	0
O=C(NC1CC1)c1ccc2c(c1)N(Cc1ccccc1)CCS2	4	161*	10	12	-4
CCc1ccccc1NC(=O)NC(C(=O)O)C(C)C (configuration not stated)	·	·	12	·	·
Cc1cccc(Nc2c([N+](=O)[O-])c(=O)oc3ccccc23)c1	32*	-4	-4	17	-4
COc1cc([N+](=O)[O-])cc(C=NNC(=O)CSc2nnc(-c3ccccc3)n2C)c1O	·	·	5	·	·
CCOC(=O)c1cc2c(=O)n3cccc(C)c3nc2n(CCCOC)c1=NC(=O)c1cccnc1	20	+	1	19	0
Cc1ccc(-c2cn3cccnc3n2)cc1	7	+	15	-1	2
COC(=O)C1=C(c2ccc(F)cc2OCc2ccccc2)CC2CCC1N2C(=O)NCc1ccc2[nH]ccc2c1 (configuration not stated)	·	·	9	·	·
CCOC(=O)c1nn(-c2ccc(C)c(C)c2)cc1O	16	3	-3	10	98
